Source: PubChem BioAssay (several laboratories)
This is a sample that favours compounds with a hit; in the whole collection about 2.9% have one here.
Shn3 inh set2 = reduces Shn3 3'UTR luciferase signal in osteoblasts. Clone20 osteoblast Shn3 3'UTR firefly luciferase, 24 h. inhibition, % at 12.5 µM. actives 0.52% (n = 360,000);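 active means mean inhibition of at least 75% with every replicate also reaching 75%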;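 further: 0% = median of neutral control wells and 100% = pilot-screen positive control compound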
LMP1 NFkB inh = inhibitors of Epstein-Barr LMP1-induced NF-kappaB reporter; LMP1-induced NF-kappaB luciferase reporter cells, luminescence; actives 0.69% (n = 350,000); inhibition, % at 12.5 µM; in the data active means inhibition above about 41%;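 further: 0% = neutral control wells and 100% = reference inhibitor control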
Peg3 promoter = inhibitors of Peg3 promoter; HeLa PEG-Prom luciferase reporter, luminescence, overnight; inhibition, % at 20 µM; actives 1.7% (n = 360,000); AID 588405;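 active means inhibition of at least 50% at 20 µM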
KKLEB cytotox = reduces viability of KKLEB cystic fibrosis airway cells | KKLEB CF airway cells viability, ATPlite luminescence, overnight; active compounds read low; cells stimulated with P. aeruginosa culture filtrate | AID 602141 | activity change (cytotoxicity), % at 5 µM | actives 0.36% (n = 360,000);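 active means corrected activity change at or below -50% at 5 µM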
CF NFkB inh = inhibitors of cystic fibrosis induced NF-kB; KKLEB NF-kB-GFP reporter, PAF-induced, GFP fluorescence overnight; inhibition, % at 5 µM; actives 0.86% (n = 360,000); AID 588850;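 active means at least 50% inhibition at 5 µM, scaled per plate between neutral and stimulator controls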;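 further: PAF is a Pseudomonas aeruginosa culture filtrate used as stimulus; plate controls were PAF-stimulated DMSO wells for no effect and unstimulated DMSO wells for full effect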
MITF TRPM1 inh = reduces MITF-dependent TRPM1 promoter luciferase signal | actives 0.83% (n = 330,000) | inhibition, % at 12.5 µM | SK-MEL-5 TRPM1 promoter luciferase, 24 h | AID 488899;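 active means mean inhibition across replicates of 60% or more, whatever share of single replicates reaches that level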
* hit, by the source's call; ? = inconclusive; . = no result given.

SMILES	Shn3 inh set2	LMP1 NFkB inh	Peg3 promoter	KKLEB cytotox	CF NFkB inh	MITF TRPM1 inh
Nc1ncnc(Sc2ncccn2)c1[N+](=O)[O-]	-13	-57	101*	-6	55*	79*
CCc1ccc(-c2nc(CN3CCC(C(=O)N4CCN(c5ccccc5)CC4)CC3)c(C)o2)cc1	53	-13	88*	-21	18	17
CCCCn1c(NC(=O)c2ccccc2Cl)c(C#N)c2nc3ccccc3nc21	-4	11	53*	-40	32	3
CCN(C(=O)CSc1nnnn1C)C1CCS(=O)(=O)C1 (centres undefined)	-24	0	2	12	8	-7
CCC1(O)C(=O)OCc2c1cc1n(c2=O)Cc2cc3c(N)cccc3nc2-1 (centres undefined)	12	73*	69*	-17	86*	72*
Cc1nnn(-c2nonc2N)c1C(=O)N/N=C/c1cccc2ccccc12	9	6	52*	-5	4	-2
COC(=O)c1cc2n(n1)CCN(Cc1ccc(C)cc1)C2=O	-6	6	15	-16	1	-11
COC(=O)c1ccc(C(=O)OC)c(NC(=O)CN2CCN(c3ccccc3)CC2)c1	59	10	31	0	13	9
CC(C)C#Cc1cnc2c(c1)C(=O)N([C@H](C)CO)C[C@@H](C)[C@H](CN(C)C(=O)Nc1ccccc1F)O2	-8	-5	22	-2	0	.
CCCCN(CC)CCNC(=O)c1ccc2c(Cl)c3c(nc2c1)CCC3	-24	-3	3	-7	-1	-4
COc1cc(OC)c2cc(C(=O)N/N=C/c3cccc(OC)c3O)[nH]c2c1	96*	-3	57*	-17	8	54
COC(=O)C1=C(C)N(Cc2ccccc2)C(=NCCc2cccnc2)N[C@H]1c1ccc(Br)cc1	-85	4	94*	-22	29	78*
CC1=CC(=O)Nc2ccccc2S1	-40	-4	-58	6	-14	9
CC(=O)OCCN(C)c1cc(SC(C)C)c2nonc2c1[N+](=O)[O-]	6	-1	19	6	4	-1
Nc1nc(Sc2ccc([N+](=O)[O-])c3nonc23)c2[nH]cnc2n1	39	3	67*	-7	-19	82*
Cc1ccc(NC(=O)C2CCCN(S(=O)(=O)c3c(C)noc3C)C2)cc1 (centres undefined)	85*	1	14	-9	-2	4
O=C(CCN1CCCCCC1)c1ccccc1	12	0	-2	13	-11	3
CCOC(=O)/C=c1\s/c(=C\c2ccccc2C)c(=O)n1CC(=O)NCc1ccc2c(c1)OCO2	14	-3	14	-58*	38	7
COc1ccc(Cc2nc3c4c(ncn3n2)Oc2c(ccc3ccccc23)C4c2ccc(OC)c(OC)c2)cc1 (centres undefined)	23	-9	22	-5	15	1
CCOC(=O)N1CCN(C(=O)c2ccc(Cn3c(=S)[nH]c4ccc(Br)cc4c3=O)cc2)CC1	?	51*	31	6	-3	71*
CCc1ccc(NC(=O)C(CC)Sc2nc3cc4c(cc3c(=O)n2Cc2ccco2)OCO4)cc1 (centres undefined)	8	-1	30	-63*	48	-11
O=C(NCc1ccc2c(c1)OCO2)c1ccc(Cl)nc1	8	0	7	-1	-9	-15
CCc1nc2ccc(C(=O)N3CCCC(C(N)=O)C3)cn2c1N(CCC(C)C)CCN(C)C (centres undefined)	2	.	-4	-4	2	.
COc1ccc(CN2C(=O)CSCC2=O)cc1OC	-3	5	12	-4	-4	21
COc1cc2cncc(Cc3ccccc3)c2cc1O	-9	9	0	3	8	1
COc1ccc(C2c3ccc4ccccc4c3Oc3ncn(CCN(C)C)c(=N)c32)cc1 (centres undefined)	39	-16	92*	-23	35	95*
N#Cc1c(NCCN)nc(-c2ccco2)c2c1CCCC2	10	78*	9	-12	5	-3
